Some test systems named below: NCI-H23 lung; NCI-H226 lung; NCI-H322M lung; HOP-62 NSCLC; NCI-H460 lung; NCI-H522 lung; A549/ATCC NSCLC; 786-0 renal; COLO 205 colon.
Assay in all cases: NCI-60 one-dose screen, 48 h (100 = growth as untreated, 0 = no growth, -100 = all killed)
What all share (conditions): 10 µM unless noted

This is part of a sample that, as a whole, favours compounds with a hit. Of some 83,000 tested, about 20% had one in any assay.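 96-well plates, one dose, 48 hours. Percent growth reported; active if below 10.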 A number with no mark means an inactive call. The source made the active and inactive calls.

Turning to `CN(C)c1nc(NCCNS(=O)(=O)c2ccc(C3=Nc4c(N)nc(N)nc4NC(c4ccc(C(F)(F)F)cc4)C3)cc2)nc(Nc2ccc(F)cc2)n1` (stereo unspecified), the growth in the assay with NCI-H23 lung is 31.5%; in the assay with NCI-H226 lung, 24.3%; in the assay with NCI-H322M lung it was 46.7%; in the assay with HOP-62 NSCLC, 56.1%; with NCI-H460 lung, -7.38% (active); in the assay with NCI-H522 lung, 5.71% (active). Further, the results for the growth in the assay on A549/ATCC NSCLC, in the assay with 786-0 renal and with COLO 205 colon were 45.8%, -35.4% (active) and -83.5% (active), respectively.

Consider `COc1c(F)ccc(C(=O)Nc2ccc3nc(NC(=O)C4CCCN(S(=O)(=O)c5ccc(C(F)(F)F)cc5)C4)sc3c2)c1F` (stereo unspecified), for which the growth is 94.4% with NCI-H23 lung; 81.3% in the assay with NCI-H226 lung; 91.9% with NCI-H322M lung; 94.6% in the assay on HOP-62 NSCLC; 78% with NCI-H460 lung; 76% with NCI-H522 lung. The growth with A549/ATCC NSCLC was 75.3%; in the assay on 786-0 renal, 62.9%; in the assay with COLO 205 colon it was 84.2%.

Regarding `COc1ccc(-c2ccnc(SCc3cc4ccccc4[nH]c3=O)n2)cc1OC`, the growth in the assay on NCI-H23 lung is 15.6%; in the assay on NCI-H226 lung, -23.1% (active); in the assay with NCI-H322M lung, -51.5% (active); in the assay with HOP-62 NSCLC, -53.5% (active); in the assay on NCI-H460 lung, 8.25% (active); in the assay on NCI-H522 lung, -21.2% (active). Besides, the growth was 11.7% with A549/ATCC NSCLC, -25.4% (active) in the assay with 786-0 renal and 4.51% (active) with COLO 205 colon.

As to `C=C1CC[C@@H]2[C@]3(C)COC(c4cn[nH]c4-c4ccc(Br)cc4)O[C@@H]3CC[C@@]2(C)[C@@H]1C/C=C1/C(=O)OCC1O` (stereo partly specified), the growth with NCI-H23 lung is -86.1% (active); with NCI-H226 lung it was -83.3% (active); in the assay with NCI-H322M lung, 32%; in the assay on HOP-62 NSCLC, -46.1% (active); in the assay on NCI-H460 lung it was -82.3% (active); in the assay on NCI-H522 lung it was -57.5% (active). Moreover, the figures for the growth with A549/ATCC NSCLC, in the assay on 786-0 renal and with COLO 205 colon were -30.5% (active), -95.5% (active) and -54.6% (active), respectively.

Turning to `Cc1cccc(-c2nc(Nc3cccc(S(N)(=O)=O)c3)c3ccccc3n2)c1`, the growth in the assay with NCI-H23 lung is 39.6%; in the assay with NCI-H226 lung, 54.3%; in the assay with NCI-H322M lung it was 52.2%; with HOP-62 NSCLC, 80.2%; with NCI-H460 lung, 37.6%; with NCI-H522 lung, 4.87% (active). The growth is 35.7% with A549/ATCC NSCLC, 5.75% (active) in the assay with 786-0 renal and 51.9% in the assay on COLO 205 colon.

Take `Cc1ccc(C2CC(c3ccc(S(=O)(=O)NCCNc4nc(Nc5ccc(F)cc5)nc(N(C)C)n4)cc3)=Nc3c(N)nc(N)nc3N2)cc1` (stereo unspecified): the growth is 65.3% in the assay on NCI-H23 lung; 62.7% in the assay on NCI-H226 lung; 70.2% with NCI-H322M lung; 87.7% in the assay with HOP-62 NSCLC; 38.2% with NCI-H460 lung; 58.5% in the assay with NCI-H522 lung. Besides, the results for the growth with A549/ATCC NSCLC, with 786-0 renal and in the assay with COLO 205 colon were 68.4%, 42% and 54.8%, respectively.

On to `O=C(NN1C(=O)/C(=C/C=C/c2ccc([N+](=O)[O-])o2)SC1=S)c1ccc(Cl)cc1`, for which the growth in the assay on NCI-H23 lung was -86.7% (active); with NCI-H226 lung, -97.1% (active); with NCI-H322M lung it was -100% (active); in the assay with HOP-62 NSCLC, -98.8% (active); in the assay with NCI-H460 lung it was -72.7% (active); in the assay on NCI-H522 lung, -88.8% (active). The growth with A549/ATCC NSCLC was -86.7% (active); in the assay with 786-0 renal, -82.3% (active); in the assay with COLO 205 colon it was -94.8% (active).

For the compound `Cc1ncsc1-c1ccc(CNC(=O)[C@@H]2C[C@@H](O)CN2C(=O)[C@@H](NC(=O)C2(F)CC2)C(C)(C)C)c(OCCOCCOCCOCCOc2nc(Nc3cc(S(C)(=O)=O)ccc3N[C@@H](c3cccc4c3OC(F)(F)O4)c3ncccc3Cl)nc(N3CCNCC3)n2)c1`, the growth in the assay on NCI-H23 lung was 85.3%; with NCI-H226 lung it was 71.5%; in the assay on NCI-H322M lung, 82.3%; in the assay with HOP-62 NSCLC, 90.6%; in the assay with NCI-H460 lung, 87.3%; in the assay with NCI-H522 lung, 100%. Moreover, the values for the growth with A549/ATCC NSCLC, with 786-0 renal and with COLO 205 colon were 103%, 97.7% and 89.8%, respectively.

Take `CCCS(=O)(=O)N1CCCC(C(=O)Nc2nc3ccc(NC(=O)c4ccc(F)c(OC)c4F)cc3s2)C1` (stereo unspecified): the growth with NCI-H23 lung was 33.9%; in the assay on NCI-H226 lung, 27.9%; in the assay with NCI-H322M lung, 75.6%; with HOP-62 NSCLC, 68.4%; in the assay with NCI-H460 lung, 55.9%; in the assay on NCI-H522 lung, 39.9%. Moreover, the growth was 57% with A549/ATCC NSCLC, 37.6% with 786-0 renal and 31.6% in the assay with COLO 205 colon.

For the compound `COc1ccc(NC(=O)Cn2c3c(sc2=O)[C@H]2[C@@H](O)[C@@H](O)[C@H](O)[C@@H]2CS3)cc1`, the growth is 104% with NCI-H23 lung; 96.3% with NCI-H226 lung; 101% in the assay on NCI-H322M lung; 99.5% with HOP-62 NSCLC; 108% with NCI-H460 lung; 94.2% in the assay on NCI-H522 lung. For the same compound, the growth in the assay on A549/ATCC NSCLC was 100%; in the assay on 786-0 renal, 104%; with COLO 205 colon it was 117%.

For `CC(=O)c1cccc(NC(=O)CCC(=O)NS(=O)(=O)c2ccc(C)cc2)c1`, the growth is 108% with NCI-H23 lung; 108% with NCI-H226 lung; 109% in the assay on NCI-H322M lung; 98.6% in the assay with HOP-62 NSCLC; 120% in the assay on NCI-H460 lung; 102% in the assay with NCI-H522 lung. The growth was 100% in the assay with A549/ATCC NSCLC, 105% with 786-0 renal and 113% in the assay on COLO 205 colon.

With `COc1ccc(/C=C/c2n(Cc3ccc4ccccc4c3)c3ccccc3[n+]2Cc2ccc3ccccc3c2)cc1`, the growth in the assay on NCI-H23 lung is -92.2% (active); in the assay on NCI-H226 lung it was -45% (active); with NCI-H322M lung, -96.2% (active); in the assay with HOP-62 NSCLC it was -76.4% (active); with NCI-H460 lung it was -85.6% (active); in the assay on NCI-H522 lung it was -91% (active). In addition, the growth in the assay on A549/ATCC NSCLC was -88.5% (active); in the assay on 786-0 renal it was -85.7% (active); in the assay with COLO 205 colon, -86.8% (active).

For `COc1c(F)ccc(C(=O)Nc2ccc3nc(NC(=O)C4CCCN(S(=O)(=O)c5cccc(C(F)(F)F)c5)C4)sc3c2)c1F` (stereo unspecified), the growth is 96.9% in the assay with NCI-H23 lung; 93.6% with NCI-H226 lung; 98.9% in the assay on NCI-H322M lung; 99% in the assay on HOP-62 NSCLC; 79.4% in the assay with NCI-H460 lung; 85.2% in the assay with NCI-H522 lung. Also, the growth in the assay with A549/ATCC NSCLC was 79.4%; in the assay on 786-0 renal it was 60.9%; in the assay with COLO 205 colon, 84.6%.

With `COc1c(F)ccc(C(=O)Nc2ccc3nc(NC(=O)C4CCCN(S(=O)(=O)c5ccc(Br)c(F)c5)C4)sc3c2)c1F` (stereo unspecified), the growth with NCI-H23 lung is 87.3%; with NCI-H226 lung it was 80.8%; in the assay with NCI-H322M lung, 94.5%; with HOP-62 NSCLC, 105%; in the assay with NCI-H460 lung, 84.1%; with NCI-H522 lung, 81.9%. The growth is 73.7% in the assay with A549/ATCC NSCLC, 52.7% in the assay on 786-0 renal and 81.8% in the assay on COLO 205 colon.

The values are drawn from PubChem BioAssay (NCI).
